# Data as given in paper PMC7862700, “An all-to-all approach to the identification of sequence-specific readers for epigenetic DNA modifications on cytosine”.
# Key:
# Assay in all cases: DAPPL (digital affinity profiling via proximity ligation, sequencing); 10 mM Tris-HCl pH 7.5, 50 mM NaCl, 1 mM DTT, 4% glycerol, room temperature, 30 min; GST-TFs on glutathione beads, 16-mer random dsDNA library, 0.1% formaldehyde crosslink after washing; high values mean tight binding
# Conditions in all cases: protein: recombinant; tags: N-terminal GST; dsDNA, one strand shown
# [1] = molecular target: T1, FLI1 (Homo sapiens, UniProt Q01543 1-452)
# T1 sequence: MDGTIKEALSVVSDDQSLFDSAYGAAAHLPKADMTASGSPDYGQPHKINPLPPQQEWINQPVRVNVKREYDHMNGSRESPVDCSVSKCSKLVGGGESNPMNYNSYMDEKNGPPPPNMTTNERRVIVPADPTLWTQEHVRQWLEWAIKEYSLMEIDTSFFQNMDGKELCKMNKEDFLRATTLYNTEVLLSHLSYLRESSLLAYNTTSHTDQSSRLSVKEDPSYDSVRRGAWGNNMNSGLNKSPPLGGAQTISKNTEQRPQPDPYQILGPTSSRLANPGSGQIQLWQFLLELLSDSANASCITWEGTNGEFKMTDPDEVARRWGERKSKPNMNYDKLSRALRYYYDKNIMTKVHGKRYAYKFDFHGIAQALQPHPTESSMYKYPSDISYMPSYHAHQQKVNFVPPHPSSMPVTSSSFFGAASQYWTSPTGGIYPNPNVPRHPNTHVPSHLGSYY
# Method in brief: (§1)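 GST fusions of human transcription factors were expressed in yeast and captured with glutathione beads. Once given DNA barcodes and pooled alongside a tag-only sample, they were incubated for 30 min at room temperature with 200 nmole of a random double-stranded 16-mer DNA library in Tris/NaCl/DTT/glycerol buffer, then washed, crosslinked (0.1% formaldehyde), proximity-ligated, PCR-amplified and sequenced on an Illumina NextSeq500. The binding signal of each hexamer is its read frequency for a factor divided by its frequency for the tag-only sample.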
# [2] = molecular target: T2, ELK1 (Homo sapiens, UniProt P19419 1-428)
# T2 sequence: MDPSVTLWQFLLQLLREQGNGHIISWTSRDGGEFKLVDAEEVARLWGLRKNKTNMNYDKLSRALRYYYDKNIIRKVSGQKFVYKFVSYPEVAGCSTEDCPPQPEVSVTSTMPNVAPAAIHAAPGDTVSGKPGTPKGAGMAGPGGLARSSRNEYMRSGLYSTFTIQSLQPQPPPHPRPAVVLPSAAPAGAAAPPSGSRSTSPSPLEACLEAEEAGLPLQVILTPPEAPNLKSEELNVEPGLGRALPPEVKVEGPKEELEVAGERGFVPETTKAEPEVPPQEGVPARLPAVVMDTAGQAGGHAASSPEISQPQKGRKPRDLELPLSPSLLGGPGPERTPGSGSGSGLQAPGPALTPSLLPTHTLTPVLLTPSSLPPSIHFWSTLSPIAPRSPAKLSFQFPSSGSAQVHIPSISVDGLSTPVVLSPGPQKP
# Method in brief: as §1
# [3] = molecular target: T3, GABPA (Homo sapiens, UniProt Q06546 1-454)
# T3 sequence: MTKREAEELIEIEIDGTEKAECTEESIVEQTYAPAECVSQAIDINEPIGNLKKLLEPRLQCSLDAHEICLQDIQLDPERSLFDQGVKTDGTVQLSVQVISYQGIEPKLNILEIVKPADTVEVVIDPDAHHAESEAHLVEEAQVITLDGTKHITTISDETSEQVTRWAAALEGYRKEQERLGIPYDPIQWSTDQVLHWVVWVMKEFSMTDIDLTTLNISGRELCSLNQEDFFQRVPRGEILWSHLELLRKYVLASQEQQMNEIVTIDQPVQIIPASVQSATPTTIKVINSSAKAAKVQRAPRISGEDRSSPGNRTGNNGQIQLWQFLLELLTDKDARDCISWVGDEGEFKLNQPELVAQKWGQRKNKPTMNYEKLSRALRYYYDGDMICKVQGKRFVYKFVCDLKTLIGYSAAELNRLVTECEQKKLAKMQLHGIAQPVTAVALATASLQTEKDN
# Method in brief: as §1
# [4] = molecular target: T4, ERG (Homo sapiens, UniProt P11308 1-479)
# T4 sequence: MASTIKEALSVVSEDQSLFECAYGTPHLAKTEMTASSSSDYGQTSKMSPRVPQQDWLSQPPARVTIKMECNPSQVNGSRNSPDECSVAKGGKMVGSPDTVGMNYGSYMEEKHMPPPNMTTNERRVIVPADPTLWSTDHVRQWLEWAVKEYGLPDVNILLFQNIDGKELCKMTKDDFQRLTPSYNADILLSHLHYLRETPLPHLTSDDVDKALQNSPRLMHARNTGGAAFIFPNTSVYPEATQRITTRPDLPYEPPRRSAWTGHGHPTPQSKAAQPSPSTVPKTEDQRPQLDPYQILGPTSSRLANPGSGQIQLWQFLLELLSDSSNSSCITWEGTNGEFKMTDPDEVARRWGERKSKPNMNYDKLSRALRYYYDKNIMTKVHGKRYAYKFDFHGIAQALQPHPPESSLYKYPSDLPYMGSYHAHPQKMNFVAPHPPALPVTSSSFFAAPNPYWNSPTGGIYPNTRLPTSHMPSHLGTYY
# Method in brief: as §1
# [5] = molecular target: ELF1 (Homo sapiens, UniProt P32519 1-619)
# Method in brief: as §1
# [6] = molecular target: T5, EHF (Homo sapiens, UniProt Q9NZC4 1-300)
# T5 sequence: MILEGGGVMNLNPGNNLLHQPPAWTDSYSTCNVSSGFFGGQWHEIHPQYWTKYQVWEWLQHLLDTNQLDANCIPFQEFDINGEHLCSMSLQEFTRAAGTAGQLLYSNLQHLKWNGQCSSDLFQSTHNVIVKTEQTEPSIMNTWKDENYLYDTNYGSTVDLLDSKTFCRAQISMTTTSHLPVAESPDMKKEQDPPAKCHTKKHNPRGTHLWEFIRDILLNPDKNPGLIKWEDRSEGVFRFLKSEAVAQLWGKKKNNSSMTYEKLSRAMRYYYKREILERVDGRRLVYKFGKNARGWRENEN
# Method in brief: as §1
# [7] = molecular target: SPI1 (Homo sapiens, UniProt P17947 1-270)
# Method in brief: as §1
# [8] = molecular target: SPIB (Homo sapiens, UniProt Q01892 1-262)
# Method in brief: as §1
# [9] = molecular target: T6, ELK3 (Homo sapiens, UniProt P41970 1-407)
# T6 sequence: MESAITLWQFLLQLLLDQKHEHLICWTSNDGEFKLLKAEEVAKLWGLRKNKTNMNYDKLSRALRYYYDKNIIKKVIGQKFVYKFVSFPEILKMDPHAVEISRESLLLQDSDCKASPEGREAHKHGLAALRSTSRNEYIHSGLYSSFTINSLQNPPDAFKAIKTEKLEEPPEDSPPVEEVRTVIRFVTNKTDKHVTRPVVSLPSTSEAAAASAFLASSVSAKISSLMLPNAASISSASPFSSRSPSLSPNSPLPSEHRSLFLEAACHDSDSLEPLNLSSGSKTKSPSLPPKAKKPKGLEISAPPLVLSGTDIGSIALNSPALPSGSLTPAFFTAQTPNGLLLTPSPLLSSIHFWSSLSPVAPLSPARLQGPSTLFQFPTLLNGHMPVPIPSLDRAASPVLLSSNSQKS
# Method in brief: as §1
# Chain of ELF1 (P32519 whole entry): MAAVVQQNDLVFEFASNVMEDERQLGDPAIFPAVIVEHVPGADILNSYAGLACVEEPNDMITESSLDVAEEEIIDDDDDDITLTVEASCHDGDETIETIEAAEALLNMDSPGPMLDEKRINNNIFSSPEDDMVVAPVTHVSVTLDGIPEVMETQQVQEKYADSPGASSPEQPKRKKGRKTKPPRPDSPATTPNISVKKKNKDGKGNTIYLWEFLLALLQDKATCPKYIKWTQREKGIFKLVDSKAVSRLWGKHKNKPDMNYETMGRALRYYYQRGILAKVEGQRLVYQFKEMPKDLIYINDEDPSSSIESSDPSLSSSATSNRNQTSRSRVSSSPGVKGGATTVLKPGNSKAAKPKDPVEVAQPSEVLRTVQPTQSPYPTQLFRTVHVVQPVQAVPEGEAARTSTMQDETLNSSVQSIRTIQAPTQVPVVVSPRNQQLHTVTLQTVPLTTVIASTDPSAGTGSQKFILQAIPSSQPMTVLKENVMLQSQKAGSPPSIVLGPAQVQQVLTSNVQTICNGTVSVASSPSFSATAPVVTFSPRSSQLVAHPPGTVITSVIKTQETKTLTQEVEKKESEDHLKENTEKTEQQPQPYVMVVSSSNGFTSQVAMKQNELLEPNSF
# Chain of SPIB (Q01892 whole entry): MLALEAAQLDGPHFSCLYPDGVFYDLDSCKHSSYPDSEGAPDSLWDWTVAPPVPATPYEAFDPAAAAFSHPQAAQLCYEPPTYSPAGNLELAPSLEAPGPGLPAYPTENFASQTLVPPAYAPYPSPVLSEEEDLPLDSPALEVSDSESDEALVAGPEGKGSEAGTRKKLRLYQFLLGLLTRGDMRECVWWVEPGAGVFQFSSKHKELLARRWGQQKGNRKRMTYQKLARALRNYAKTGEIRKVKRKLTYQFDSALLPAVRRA
sequence,measurement,setting,value
AATCGC,binding signal,[1],"1.12 fold enrichment (6-mer frequency, TF over GST control)"
same,binding signal,[2],"1.09 fold enrichment (6-mer frequency, TF over GST control)"
same,binding signal,[3],"1.14 fold enrichment (6-mer frequency, TF over GST control)"
same,binding signal,[4],"1.07 fold enrichment (6-mer frequency, TF over GST control)"
same,binding signal,[5],"1.13 fold enrichment (6-mer frequency, TF over GST control)"
same,binding signal,[6],"1.16 fold enrichment (6-mer frequency, TF over GST control)"
same,binding signal,[7],"1.05 fold enrichment (6-mer frequency, TF over GST control)"
same,binding signal,[8],"1.08 fold enrichment (6-mer frequency, TF over GST control)"
same,binding signal,[9],"1.16 fold enrichment (6-mer frequency, TF over GST control)"
